Measurements published in PubChem BioAssay (Tox21).
Inconclusive results are not listed. Active and inactive are the calls of the source. Unless noted, calls follow the shape of the dose curve; as a rule, active = well fitted curve in the direction sought with a large enough effect in the repeat runs; inconclusive = weak or mixed curves; inactive = no such curve, though single readings can be large; an effect the other way counts as inactive or inconclusive.

What was measured:
[1] = qHTS assay to identify small molecule antagonists of the estrogen related receptor (ERR) signaling pathway from Tox21 library - cell viability counter screen (AID 1224834); also: nearly all actives have a fitted effect of over 30% in size
In short: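 Viability readout (CellTiter-Fluor fluorescence, 30 min at 37 C) multiplexed with the ERR assay; cells treated 17.5 h at 37 C with compounds delivered in DMSO.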

[2] = target: Luciferin 4-monooxygenase (Photinus pyralis) (UniProt P08659); assay: qHTS assay to identify small molecule inhibitors of firefly luciferase (AID 1224835); also: series mostly up to about 120 µM; nearly all actives have a fitted effect of over 25% in size
In short: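 Inhibition of purified Photinus luciferase is measured by luminescence. Substrate levels (D-luciferin, ATP) sit at their KM values. Each compound is tested in a concentration series.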

[3] = qHTS assay to identify small molecule agonists of the constitutive androstane receptor (CAR) signaling pathway - cell viability counter screen (AID 1224836); also: series mostly up to about 92 µM; nearly all actives have a fitted effect of over 45% in size
In short: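 Cells were seeded and incubated 4 hrs. Compounds were added across 15 concentrations together with PK11195 at 0.75 uM final. Plates were incubated 23 hrs at 37 C. CellTiter-Fluor was added and fluorescence measured.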

[4] = qHTS assay to identify small molecule antagonists of the constitutive androstane receptor (CAR) signaling pathway - cell viability counter screen (AID 1224837); also: series mostly up to about 92 µM; nearly all actives have a fitted effect of over 45% in size
In short: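 Fluorescence from CellTiter-Fluor served as the viability signal. Human hepatoma HepG2 cells stably bearing hCAR and CYP2B6-2.2kb received compound plus CITCO (50 nM final) for 23 hr.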

[5] = target: Nuclear receptor subfamily 1 group I member 3 (Homo sapiens) (UniProt Q14994); assay: qHTS assay to identify small molecule antagonists of the constitutive androstane receptor (CAR) signaling pathway (AID 1224838);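 also: HepG2 cells stably expressing hCAR with CYP2B6 luciferase reporter stimulated by CITCO; nearly all actives have a fitted effect of over 40% in size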
In short: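 Quantitative HTS in double-stable HepG2-CYP2B6-hCAR cells. After 4 h plating, cells get compound (15 concentrations) and CITCO at 50 nM final, incubate 24 h at 37 C, then ONE-Glo luminescence is read.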

[6] = qHTS assay to identify small molecule antagonists of the estrogen related receptor signaling pathway with the pleiotropic PPARgamma coactivator (PGC) from Tox21 10K library - cell viability counter screen (AID 1224840; active = well fitted cell-killing curve with a large enough effect in the repeat runs, not every such curve was filed as active; also: nearly all actives have a fitted effect of over 40% in size)
In short: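 Compounds in DMSO, alongside positive and negative controls, were pinned onto PGC/ERR cells (2,000 per well). Exposure lasted 17.5 hours at 37 C, followed by a 30-minute CellTiter-Fluor incubation and fluorescence reading.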

[7] = target: Thyrotropin receptor (Homo sapiens) (UniProt P16473); assay: qHTS assay to identify small molecule agonists of the thyroid stimulating hormone receptor (TSHR) signaling pathway (AID 1224843; calls by dose curve; also: nearly all actives have a fitted effect of over 45% in size; also: potency is read from the fitted curve at half-maximal effect)
In short: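 Screening of the Tox21 10K collection used HEK293 cells engineered with TSHR at 800 cells per well. After a 30-min room-temperature compound exposure, HTRF cAMP reagents were added and fluorescence recorded 1 h later.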

[8] = target: Nuclear receptor subfamily 1 group I member 3 (Homo sapiens) (UniProt Q14994); assay: qHTS assay to identify small molecule agonists of the constitutive androstane receptor (CAR) signaling pathway (AID 1224839);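 also: HepG2 cells stably carrying human CAR and a CYP2B6 luciferase reporter; series mostly up to about 92 µM; nearly all actives have a fitted effect of over 15% in size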
In short: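 Cells were plated and incubated 4 hrs, then dosed with compounds at 15 concentrations. PK11195 was added to 0.75 uM final. After 24 hrs at 37 C, luciferase luminescence was measured.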

[9] = qHTS assay to identify small molecule antagonists of the estrogen related receptor signaling pathway with the pleiotropic PPARgamma coactivator (PGC) from Tox21 10K library (AID 1224841; call rule not given here; also: series mostly up to about 92 µM; actives are mostly falling curves and most rising ones were filed inactive; nearly all actives have a fitted effect of over 50% in size)
In short: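 Compound exposure ran 18 hours at 37 C in PGC/ERR cells (2,000/well) that had first rested 6 hours in a 37 C/5% CO2 incubator. Luciferase activity was then detected with One-Glo after a 30-minute room-temperature step.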

[10] = qHTS assay to identify small molecule agonists of the estrogen related receptor signaling pathway with the pleiotropic PPARgamma coactivator (PGC) from Tox21 10K library (AID 1224842); also: nearly all actives have a fitted effect of over 15% in size
In short: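 Luminescence from One-Glo (30 min, room temperature) measured after PGC/ERR cells had 18 h at 37 C with pinned compound (23 nL in DMSO). Cells had been seeded at 2,000 per well and pre-incubated 6 h.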

Measured: Potency

Nuclear receptor subfamily 1 group I member 3 (Homo sapiens), sequence (Q14994 whole entry, looked up): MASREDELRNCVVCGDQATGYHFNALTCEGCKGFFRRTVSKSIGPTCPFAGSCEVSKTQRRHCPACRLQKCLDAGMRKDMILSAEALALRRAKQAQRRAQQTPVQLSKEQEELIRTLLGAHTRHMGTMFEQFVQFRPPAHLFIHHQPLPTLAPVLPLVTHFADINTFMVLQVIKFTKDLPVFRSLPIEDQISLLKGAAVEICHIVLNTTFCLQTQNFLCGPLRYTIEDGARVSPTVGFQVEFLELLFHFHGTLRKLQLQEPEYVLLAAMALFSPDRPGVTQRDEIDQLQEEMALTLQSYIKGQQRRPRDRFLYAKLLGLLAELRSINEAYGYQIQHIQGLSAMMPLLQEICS
Luciferin 4-monooxygenase (Photinus pyralis), sequence (P08659 whole entry, looked up): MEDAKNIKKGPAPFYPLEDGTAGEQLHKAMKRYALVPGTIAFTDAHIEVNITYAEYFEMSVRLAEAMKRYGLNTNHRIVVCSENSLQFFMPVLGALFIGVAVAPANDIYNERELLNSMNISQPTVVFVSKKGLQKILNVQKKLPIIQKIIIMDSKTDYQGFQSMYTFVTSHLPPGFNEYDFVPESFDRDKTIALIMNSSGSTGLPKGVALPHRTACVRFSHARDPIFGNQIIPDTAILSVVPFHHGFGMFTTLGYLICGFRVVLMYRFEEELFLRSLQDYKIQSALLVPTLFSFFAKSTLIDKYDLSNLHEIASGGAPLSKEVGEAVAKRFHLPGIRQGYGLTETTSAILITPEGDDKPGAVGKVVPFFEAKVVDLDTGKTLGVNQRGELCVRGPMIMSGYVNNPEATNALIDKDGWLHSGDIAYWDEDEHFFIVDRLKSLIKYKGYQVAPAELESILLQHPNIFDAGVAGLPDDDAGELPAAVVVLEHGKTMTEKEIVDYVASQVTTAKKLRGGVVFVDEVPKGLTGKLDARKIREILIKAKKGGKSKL
Thyrotropin receptor (Homo sapiens), sequence (P16473 whole entry, looked up): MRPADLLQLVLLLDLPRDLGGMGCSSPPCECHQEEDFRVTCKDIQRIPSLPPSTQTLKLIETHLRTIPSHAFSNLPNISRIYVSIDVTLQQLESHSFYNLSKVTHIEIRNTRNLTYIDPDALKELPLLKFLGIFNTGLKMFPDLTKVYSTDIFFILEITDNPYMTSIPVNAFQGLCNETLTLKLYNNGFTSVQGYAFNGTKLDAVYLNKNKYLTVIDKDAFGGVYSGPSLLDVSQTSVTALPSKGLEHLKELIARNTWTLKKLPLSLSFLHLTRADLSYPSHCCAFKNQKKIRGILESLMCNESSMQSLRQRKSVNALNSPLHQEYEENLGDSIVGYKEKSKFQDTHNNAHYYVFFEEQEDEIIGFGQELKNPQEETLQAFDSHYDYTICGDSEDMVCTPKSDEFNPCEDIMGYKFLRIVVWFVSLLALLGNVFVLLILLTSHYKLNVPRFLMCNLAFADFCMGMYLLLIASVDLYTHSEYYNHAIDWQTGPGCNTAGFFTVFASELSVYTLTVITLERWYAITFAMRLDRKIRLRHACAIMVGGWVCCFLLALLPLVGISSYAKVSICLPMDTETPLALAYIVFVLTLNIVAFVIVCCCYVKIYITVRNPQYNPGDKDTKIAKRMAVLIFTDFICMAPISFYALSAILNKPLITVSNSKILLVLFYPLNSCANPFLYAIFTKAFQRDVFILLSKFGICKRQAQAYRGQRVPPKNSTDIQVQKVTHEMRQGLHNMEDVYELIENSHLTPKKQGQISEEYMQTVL

COC(=O)C1=CCCN(C)C1
not listed: [8] | [9] | [10]
inactive: all other assays above

CC(C=O)Cc1ccc2c(c1)OCO2 (stereo not given)
not listed: [9] | [10]
inactive: all other assays above

CN1C(=S)CN=C(c2ccccc2)c2cc(Cl)ccc21
not listed: [8] | [9] | [10]
inactive: all other assays above

O=P(O)(Oc1ccccc1)Oc1ccccc1
not listed: [9] | [10]
inactive: all other assays above

Oc1c(Cl)cccc1Cl
not listed: [9] | [10]
inactive: all other assays above

CCC(=O)c1ccccc1
not listed: [9] | [10]
inactive: all other assays above

CCN(CC)C(C)C(=O)c1ccccc1 (stereo not given)
not listed: [9] | [10]
inactive: all other assays above

CCOP(=S)(Oc1cnc(C(C)(C)C)nc1)OC(C)C (stereo not given)
not listed: [7] | [8]
inactive: all other assays above

Cc1cnc[nH]1
not listed: [9] | [10]
inactive: all other assays above

CNCC(=O)c1ccc(O)c(O)c1
active: [7] 2370 nM
not listed: [9] | [10]
inactive: all other assays above

CC(C)[N+](=O)[O-]
not listed: [9] | [10]
inactive: all other assays above

CN1C[C@@H](NS(=O)(=O)N(C)C)C[C@@H]2c3cccc4c3c(cn4C)C[C@H]21
not listed: [8] | [9] | [10]
inactive: all other assays above

CNC(=O)Oc1ccc(N(C)C)c(C)c1
not listed: [8]
inactive: all other assays above

Cc1coc2c1CCC(C)C2 (stereo not given)
not listed: [8] | [9] | [10]
inactive: all other assays above

O=C1CN2CCOC2(c2ccccc2Cl)c2cc(Cl)ccc2N1 (stereo not given)
not listed: [8] | [9] | [10]
inactive: all other assays above

O=[N+]([O-])c1cc(Cl)c(Cl)c(Cl)c1
not listed: [9] | [10]
inactive: all other assays above

O=C(NCO)NCO
not listed: [9] | [10]
inactive: all other assays above

Cc1nc(N)nc(N)n1
not listed: [9] | [10]
inactive: all other assays above

Nc1cc2c3c(c1)C(c1ccccc1)=N[C@@H](NC(=O)c1cccnc1)C(=O)N3CC2
not listed: [9] | [10]
inactive: all other assays above

NC(=O)O
not listed: [8] | [9] | [10]
inactive: all other assays above

CC(=O)CC(c1ccc(Cl)cc1)c1c(O)c2ccccc2oc1=O (stereo not given)
not listed: [9] | [10]
inactive: all other assays above

O=C1OC(CCN2CCCCC2)OC1(c1ccccc1)c1ccccc1 (stereo not given)
not listed: [9] | [10]
inactive: all other assays above

CCOP(=O)(N=C1SCCS1)OCC
not listed: [9] | [10]
inactive: all other assays above

O=[N+]([O-])c1cccc2cccnc12
not listed: [8] | [9] | [10]
inactive: all other assays above

CCN(CC)CCOC(=O)C(C)(c1ccccc1)c1ccccc1
not listed: [8]
inactive: all other assays above

Cc1cccc(C#N)c1
not listed: [9] | [10]
inactive: all other assays above

O=C(O)c1ccc2[nH]cc(CCCCN3CC=C(c4ccccc4)CC3)c2c1
not listed: [9] | [10]
inactive: all other assays above

CCCSC(=O)Cl
not listed: [9] | [10]
inactive: all other assays above

c1ccc(N2CCNCC2)cc1
not listed: [9] | [10]
inactive: all other assays above

ClCC(Cl)Cl
not listed: [9] | [10]
inactive: all other assays above
